A short description of assay [1]: HepG2 liver cancer cell viability effects, profiling panel, resazurin fluorescence, 24 h, PK04 Diversity Set (AID 1172). Further: test concentration not given here. Particulars: higher = more signal. For orientation: Alamar Blue is a resazurin reagent that responds to reducing activity.
Assay [2] is described as follows: basal S. cerevisiae growth modulation, no modifier, primary screen, OD600, strain BY4716, 24 h, basal condition (AID 1173). Particulars: OD600, 24 h, higher = more signal, called active from +8 up or from −8 down.
Assay [3] in a line: MM1S myeloma cell viability, profiling panel, resazurin fluorescence, basal, 24 h, PK04 Diversity Set (AID 1174). Further: test concentration not given here. Particulars: higher = more signal, called active from +8 up or from −8 down.
The target of assay [4] is Dihydroorotate dehydrogenase (quinone), mitochondrial (Plasmodium falciparum (isolate 3D7)) (UniProt Q08210). The assay is described as follows: PfDHODH enzyme inhibitors, primary screen, biochemical, C-terminal His tag, absorbance 600 nm (AID 1175).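 Further: recombinant parasite enzyme with a five histidine tag at its C terminus; test concentration not given here.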 Particulars: DCIP absorbance 600 nm, higher = more signal, called active from +8 up or from −8 down.
Chain of Dihydroorotate dehydrogenase (quinone), mitochondrial (Plasmodium falciparum (isolate 3D7)) (Q08210 whole entry, looked up): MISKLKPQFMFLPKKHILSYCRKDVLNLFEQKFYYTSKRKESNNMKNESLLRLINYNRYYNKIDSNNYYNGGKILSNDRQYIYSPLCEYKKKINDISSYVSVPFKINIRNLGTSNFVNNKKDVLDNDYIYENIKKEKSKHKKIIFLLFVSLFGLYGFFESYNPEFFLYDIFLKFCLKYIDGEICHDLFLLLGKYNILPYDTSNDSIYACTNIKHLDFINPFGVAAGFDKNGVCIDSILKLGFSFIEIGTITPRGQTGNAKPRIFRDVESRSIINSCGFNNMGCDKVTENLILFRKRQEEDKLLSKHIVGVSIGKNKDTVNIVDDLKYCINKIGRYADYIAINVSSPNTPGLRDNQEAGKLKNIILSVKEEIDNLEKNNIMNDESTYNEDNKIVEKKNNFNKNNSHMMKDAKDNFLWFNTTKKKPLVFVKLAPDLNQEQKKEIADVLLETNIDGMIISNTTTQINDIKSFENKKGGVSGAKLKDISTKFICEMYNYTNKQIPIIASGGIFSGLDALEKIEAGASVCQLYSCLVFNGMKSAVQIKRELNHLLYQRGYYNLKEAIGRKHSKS
Assay [5] can be described thus: P. aeruginosa biofilm formation inhibitors, primary screen, strain PAO1, LB-PBS medium, absorbance 600 nm (AID 1176). Further: test concentration not given here. Conditions: P. aeruginosa PAO1 growth/biofilm, A600, 12 h; higher = more signal.
Assay [6] can be described thus: S. cerevisiae RM11-1a growth modifiers, primary screen, strain RM11-1a, OD600, basal, 24 h (AID 1177).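 Further: cultures grown under basal conditions with no added stressor; test concentration not given here.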 Conditions: OD600, 24 h, higher = more signal, called active from +8 up or from −8 down.
Assay [7] in a line: E. coli acrAB mutant growth effects, primary screen, E. coli filamentation inducers, strain DRC39, OD650, 24 h (AID 1178).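 Further: growth measured as culture turbidity by optical density at 650 nm; test concentration not given here.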 Conditions: higher = more signal, called active from +8 up or from −8 down.
Assay [8] can be described thus: E. coli acrAB mutant growth effects, primary screen, E. coli filamentation inducers, strain DRC39, OD650, 48 h (AID 1179).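 Further: screen aims at cell division blockers that make cells filament.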 Conditions: E. coli DRC39 delta-acrAB growth, higher = more signal, called active from +8 up or from −8 down.
Assay [9] can be described thus: RPMI8226 myeloma cell viability, profiling panel, resazurin fluorescence, basal, 24 h, PK04 Diversity Set (AID 1180).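 Further: RPMI8826 multiple myeloma cell line at 5000 cells per well; test concentration not given here.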 Conditions: higher = more signal.
Assay [10] addresses E3 ubiquitin-protein ligase XIAP (Homo sapiens) (UniProt P98170). Put plainly: XIAP binders, primary screen, biophysical, small-molecule microarray, fluorescence 635 nm (AID 1181).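 Further: score merges 667 nm emission and signal to noise over triplicate slides.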 Conditions: small-molecule microarray binding, higher = more signal.

The record followed here is PubChem BioAssay.

The source made the active and inactive calls. Unless noted, how the calls were made is not given here.

Chain of E3 ubiquitin-protein ligase XIAP (Homo sapiens) (P98170 whole entry, looked up): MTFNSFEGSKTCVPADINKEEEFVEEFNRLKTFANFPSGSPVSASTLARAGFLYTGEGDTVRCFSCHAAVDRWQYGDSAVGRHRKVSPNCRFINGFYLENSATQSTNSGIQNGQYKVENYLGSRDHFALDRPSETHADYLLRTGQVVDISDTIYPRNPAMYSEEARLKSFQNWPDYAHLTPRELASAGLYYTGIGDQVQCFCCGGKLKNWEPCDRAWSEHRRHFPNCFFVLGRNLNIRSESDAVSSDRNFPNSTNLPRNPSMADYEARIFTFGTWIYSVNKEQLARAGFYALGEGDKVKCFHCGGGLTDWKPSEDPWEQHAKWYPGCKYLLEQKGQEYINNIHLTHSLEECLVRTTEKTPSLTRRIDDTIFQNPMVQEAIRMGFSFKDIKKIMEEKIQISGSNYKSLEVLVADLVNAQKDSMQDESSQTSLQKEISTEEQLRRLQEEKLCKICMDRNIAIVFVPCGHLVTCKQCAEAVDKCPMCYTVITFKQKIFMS

As to `CC(=O)N1Cc2ccccc2C[C@@]2(COC(c3ccc(OCCCO)cc3)=N2)C1=O`, the z-score is 1.17 in assay [1]; -0.797 (inactive) in [2]; -0.15 (inactive) in assay [3]; 2.26 (inactive) in assay [5]; -0.723 (inactive) in assay [6]; 1.73 (inactive) in assay [7]. In addition, the z-score in [8] was 2.3 (inactive); in assay [9], 0.266. Also, the values for the composite z-score in [4] and in assay [10] were -0.469 (inactive) and 1.2, respectively.

Consider `COCCCN1C(=O)[C@@]2(Cc3ccccc31)c1ccccc1C(=O)N(Cc1ccccc1C(F)(F)F)[C@H]2c1ccc(CO)cc1`, for which the z-score in assay [1] was 0.0531; in [2] it was 0.947 (inactive); in assay [3] it was -0.0554 (inactive); in assay [5] it was 4.64 (inactive); in assay [6] it was -0.305 (inactive); in assay [7] it was 0.0576 (inactive). In addition, the z-score in assay [8] was -0.297 (inactive); in assay [9], 0.0241. Further, the composite z-score was -20.2 (active) in assay [4] and -0.0373 in [10].

As for `CCOC(=O)C[C@H]1[C@H](OC(=O)Cc2ccc3c(c2)OCO3)[C@@H](NC(=O)c2ccc3ccccc3c2)c2cc(OCCCO)ccc2N1C(=O)c1ccccc1`, the z-score in [1] was 0.898; in assay [2], -0.206 (inactive); in assay [3], -1.09 (inactive); in assay [5], 0.69 (inactive); in assay [6], 0.738 (inactive); in [7] it was -0.241 (inactive). In addition, the z-score in assay [8] is 0.15 (inactive); in assay [9], -0.52. In addition, the composite z-score in [4] was -0.777 (inactive); in [10] it was -0.0426.

Regarding `CCN(CC)c1ccc(N2CC=CC34O[C@@H]5/C=C\CCC(C)OC(=O)C5[C@H]3C(=O)N(C(CO)C(C)C)[C@@H]4C2=O)cc1` (stereo not given in full), the z-score in assay [1] is -0.364; in assay [2], 0.0948 (inactive); in assay [3] it was 0.509 (inactive); in assay [5], -0.525 (inactive); in assay [6] it was -0.185 (inactive); in [7], 0.496 (inactive). Moreover, the z-score in [8] is 0.767 (inactive); in assay [9] it was 0.259. The composite z-score was -2.68 (inactive) in assay [4] and 0.0049 in assay [10].

As to `COC(=O)[C@@]1(Cc2ccccc2)[C@H]2c3cc(C(=O)N4CCCC4)n(Cc4cccc5ccccc45)c3C[C@H]2CN1C(=O)c1ccccc1`, the z-score in assay [1] was -1.13; in [2] it was 1.37 (inactive); in assay [3] it was -1.65 (inactive); in assay [5], -0.347 (inactive); in assay [6], 0.224 (inactive); in assay [7], -0.131 (inactive). In addition, the z-score was -0.0176 (inactive) in assay [8] and -1.9 in assay [9]. The figures for the composite z-score in assay [4] and in assay [10] were -0.323 (inactive) and -0.0082, respectively.

For `COc1ccc([Si](C)(C)[C@H]2[C@H](CC(=O)N3CCC[C@H]3CO)O[C@@]3(C(=O)N(Cc4cccc(N5C(=O)c6cccc7cccc5c67)c4)c4ccccc43)[C@@H]2C)cc1`, the z-score in assay [1] was -1.13; in assay [2] it was 0.547 (inactive); in assay [3], -0.712 (inactive); in assay [5] it was 0.495 (inactive); in assay [6], 1 (inactive); in [7], -0.672 (inactive). Moreover, the z-score was -0.881 (inactive) in assay [8] and -1.28 in assay [9]. In addition, the values for the composite z-score in assay [4] and in assay [10] were -1.74 (inactive) and 0.013, respectively.

As to `CC(C)c1ccc(NN2C(C(O)C(c3ccccc3)c3ccccc3)C=CC3C(=O)N(c4ccccc4)C(=O)C32)cc1` (stereo not given), the z-score in assay [1] is -1.49; in [2], -0.141 (inactive); in assay [3], -1.35 (inactive); in assay [5] it was 0.642 (inactive); in assay [6], 1.17 (inactive); in [7], -1.39 (inactive). Also, the z-score in [8] is -1.47 (inactive); in assay [9], -0.912. Also, the figures for the composite z-score in assay [4] and in [10] were 0.704 (inactive) and -0.0525, respectively.

`COCCOC(=O)N1C(=O)[C@@]2(c3cc(C#CCCO)ccc31)[C@H](C(=O)Nc1nc3ccccc3s1)[C@H]1C(=O)O[C@H](c3ccccc3)[C@H](c3ccccc3)N1[C@@H]2c1ccc(OCCO)cc1`: the z-score in assay [1] is 1.04; in assay [2] it was 1.96 (inactive); in assay [3] it was -0.922 (inactive); in [5], 2.84 (inactive); in assay [6] it was 2.33 (inactive); in assay [7] it was 0.348 (inactive). The values for the z-score in assay [8] and in assay [9] were 0.215 (inactive) and -1.66, respectively. Besides, the composite z-score is -0.944 (inactive) in [4] and 0.154 in assay [10].

In the case of `COc1ccc(C(=O)Nc2ccc(CN3C(=O)[C@@]4(O[C@@H](CCO)[C@H]([Si](C)(C)c5ccc(OC)cc5)[C@H]4C)c4ccccc43)cc2)cc1`, the z-score in assay [1] is -4.21; in [2] it was -3.8 (inactive); in [3], -9.13 (active); in [5], 2.25 (inactive); in [6], 3.08 (inactive); in assay [7] it was 1.53 (inactive). Also, the z-score in [8] was -0.0036 (inactive); in assay [9] it was -5.97. For the same molecule, the composite z-score was -0.851 (inactive) in assay [4] and -0.172 in [10].

`COCCOC(=O)N1C(=O)[C@@]2(c3ccccc31)[C@H](c1ccccc1OCCO)N1[C@H](c3ccccc3)[C@H](c3ccccc3)OC(=O)[C@H]1[C@@H]2C(=O)Nc1nc2ccccc2s1`: the z-score in assay [1] is 0.487; in [2], 1.33 (inactive); in assay [3], -0.442 (inactive); in [5], 2.76 (inactive); in [6] it was 2.22 (inactive); in [7], 0.931 (inactive). Also, the z-score is 1.74 (inactive) in [8] and 0.0081 in assay [9]. In addition, the composite z-score was 0.662 (inactive) in assay [4] and 0.0623 in [10].

For the molecule `O=C1NCC(=O)N2[C@@H]1C[C@@H](C(=O)O)[C@H]2c1cccc(OCCO)c1`, the z-score in assay [1] was 0.0195; in assay [2] it was -0.816 (inactive); in [3], -0.159 (inactive); in assay [5] it was -0.53 (inactive); in assay [6], 0.569 (inactive); in assay [7] it was -0.151 (inactive). Further, the z-score is 0.524 (inactive) in assay [8] and -0.828 in [9]. The results for the composite z-score in [4] and in assay [10] were 0.97 (inactive) and 3.93, respectively.

`CC(C)(C)OC(=O)CC[C@@]1(C(=O)NCC(O)CO)N=C(c2ccc(OCCCO)cc2)O[C@@H]1c1ccccc1N=[N+]=[N-]` (stereo not given in full): the z-score in [1] was 0.486; in assay [2], -0.69 (inactive); in assay [3], -1.26 (inactive); in [5], -0.127 (inactive); in [6] it was 0.151 (inactive); in assay [7] it was 0.4 (inactive). Besides, the values for the z-score in assay [8] and in assay [9] were 1.65 (inactive) and 0.576, respectively. Also, the composite z-score in assay [4] was 0.536 (inactive); in assay [10] it was 0.201.
